Measurements published in paper PMC11006913.

Legend:
Assay in all cases: PBM; 200 nM protein, PBS
Conditions in all cases: dsDNA, one strand shown
HOXC9 [1] = biological target: HOXC9 (Homo sapiens, UniProt P31274 178-260, K195R)
ALX4 [2] = biological target: ALX4 (Homo sapiens, UniProt Q9H161 200-286)
ALX4 [3] = biological target: ALX4 (Homo sapiens, UniProt Q9H161 200-286, Q225E)
HOXC9 [4] = biological target: HOXC9 (Homo sapiens, UniProt P31274 178-260)
ALX1 [5] = biological target: ALX1 (Homo sapiens, UniProt Q15699 118-204, L144V)
HOXC9 [6] = biological target: HOXC9 (Homo sapiens, UniProt P31274 178-260, R193K)
ALX1 [7] = biological target: ALX1 (Homo sapiens, UniProt Q15699 118-204, L144R)
HOXC9 [8] = biological target: HOXC9 (Homo sapiens, UniProt P31274 178-260, R222W)
ALX1 [9] = biological target: ALX1 (Homo sapiens, UniProt Q15699 118-204)
HOXA4 [10] = biological target: HOXA4 (Homo sapiens, UniProt Q00056 201-287, W262R)
HOXA4 [11] = biological target: HOXA4 (Homo sapiens, UniProt Q00056 201-287)
MSX2 [12] = biological target: MSX2 (Homo sapiens, UniProt P35548 130-214, R199I)
MSX2 [13] = biological target: MSX2 (Homo sapiens, UniProt P35548 130-214)
MSX2 [14] = biological target: MSX2 (Homo sapiens, UniProt P35548 130-214, F161Y)
VAX1 [15] = biological target: VAX1 (Homo sapiens, UniProt Q5SQQ9 86-172)
VAX1 [16] = biological target: VAX1 (Homo sapiens, UniProt Q5SQQ9 86-172, T142I)
VAX1 [17] = biological target: VAX1 (Homo sapiens, UniProt Q5SQQ9 86-172, K157R)
HOXC10 [18] = biological target: HOXC10 (Homo sapiens, UniProt Q9NYD6 254-340)
HOXD13 [19] = biological target: HOXD13 (Homo sapiens, UniProt P35453 263-343, T313R)
HOXD13 [20] = biological target: HOXD13 (Homo sapiens, UniProt P35453 263-343)
HOXC10 [21] = biological target: HOXC10 (Homo sapiens, UniProt Q9NYD6 254-340, K271E)
HOXD13 [22] = biological target: HOXD13 (Homo sapiens, UniProt P35453 263-343, T313A)
HOXA4 [23] = biological target: HOXA4 (Homo sapiens, UniProt Q00056 201-287, W262F)
HOXA4 (Homo sapiens, UniProt Q00056 201-287, W262F), sequence (Q00056 201-287 W262F): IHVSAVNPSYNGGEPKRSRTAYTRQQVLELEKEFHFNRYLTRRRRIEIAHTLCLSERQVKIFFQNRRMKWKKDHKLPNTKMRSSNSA

HOXC9 (Homo sapiens, UniProt P31274 178-260, R222W), sequence (P31274 178-260 R222W): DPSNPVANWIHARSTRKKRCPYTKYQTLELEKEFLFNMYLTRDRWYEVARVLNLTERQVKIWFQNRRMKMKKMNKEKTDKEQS
ALX4 (Homo sapiens, UniProt Q9H161 200-286, Q225E), sequence (Q9H161 200-286 Q225E): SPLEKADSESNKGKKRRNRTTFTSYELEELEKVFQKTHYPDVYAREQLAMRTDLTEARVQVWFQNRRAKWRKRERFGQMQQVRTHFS
HOXC9 (Homo sapiens, UniProt P31274 178-260, K195R), sequence (P31274 178-260 K195R): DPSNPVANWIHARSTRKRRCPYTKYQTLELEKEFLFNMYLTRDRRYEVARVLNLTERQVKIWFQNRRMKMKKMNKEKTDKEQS
HOXC9 (Homo sapiens, UniProt P31274 178-260), sequence (P31274 178-260): as the sequence (P31274 178-260 R222W) above, with W45R counted along it
HOXC9 (Homo sapiens, UniProt P31274 178-260, R193K), sequence (P31274 178-260 R193K): as the sequence (P31274 178-260 R222W) above, with R16K, W45R counted along it
ALX4 (Homo sapiens, UniProt Q9H161 200-286), sequence (Q9H161 200-286): as the sequence (Q9H161 200-286 Q225E) above, with E26Q counted along it
HOXA4 (Homo sapiens, UniProt Q00056 201-287), sequence (Q00056 201-287): as the sequence (Q00056 201-287 W262F) above, with F62W counted along it
HOXA4 (Homo sapiens, UniProt Q00056 201-287, W262R), sequence (Q00056 201-287 W262R): as the sequence (Q00056 201-287 W262F) above, with F62R counted along it
MSX2 (Homo sapiens, UniProt P35548 130-214), sequence (P35548 130-214): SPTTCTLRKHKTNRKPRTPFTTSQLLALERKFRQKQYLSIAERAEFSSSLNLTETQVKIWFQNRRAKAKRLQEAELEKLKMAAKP
MSX2 (Homo sapiens, UniProt P35548 130-214, F161Y), sequence (P35548 130-214 F161Y): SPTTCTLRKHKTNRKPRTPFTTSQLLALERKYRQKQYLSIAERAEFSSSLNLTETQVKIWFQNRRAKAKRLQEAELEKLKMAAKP
MSX2 (Homo sapiens, UniProt P35548 130-214, R199I), sequence (P35548 130-214 R199I): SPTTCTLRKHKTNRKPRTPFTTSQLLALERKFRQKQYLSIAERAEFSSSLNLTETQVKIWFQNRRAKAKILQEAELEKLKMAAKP
HOXD13 (Homo sapiens, UniProt P35453 263-343), sequence (P35453 263-343): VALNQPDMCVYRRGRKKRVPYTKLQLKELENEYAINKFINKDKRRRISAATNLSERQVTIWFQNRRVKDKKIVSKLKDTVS
VAX1 (Homo sapiens, UniProt Q5SQQ9 86-172, T142I), sequence (Q5SQQ9 86-172 T142I): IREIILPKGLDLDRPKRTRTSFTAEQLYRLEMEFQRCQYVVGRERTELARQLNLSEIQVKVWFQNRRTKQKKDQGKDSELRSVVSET
HOXC10 (Homo sapiens, UniProt Q9NYD6 254-340), sequence (Q9NYD6 254-340): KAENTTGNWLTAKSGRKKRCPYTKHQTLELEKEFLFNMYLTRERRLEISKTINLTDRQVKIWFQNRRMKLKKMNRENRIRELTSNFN
HOXD13 (Homo sapiens, UniProt P35453 263-343, T313R), sequence (P35453 263-343 T313R): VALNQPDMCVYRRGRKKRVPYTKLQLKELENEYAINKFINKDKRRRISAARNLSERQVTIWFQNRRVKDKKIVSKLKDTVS
ALX1 (Homo sapiens, UniProt Q15699 118-204, L144V), sequence (Q15699 118-204 L144V): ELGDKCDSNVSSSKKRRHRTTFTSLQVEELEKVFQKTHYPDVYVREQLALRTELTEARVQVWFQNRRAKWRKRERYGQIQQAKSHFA
VAX1 (Homo sapiens, UniProt Q5SQQ9 86-172), sequence (Q5SQQ9 86-172): as the sequence (Q5SQQ9 86-172 T142I) above, with I57T counted along it
ALX1 (Homo sapiens, UniProt Q15699 118-204, L144R), sequence (Q15699 118-204 L144R): as the sequence (Q15699 118-204 L144V) above, with V27R counted along it
VAX1 (Homo sapiens, UniProt Q5SQQ9 86-172, K157R), sequence (Q5SQQ9 86-172 K157R): as the sequence (Q5SQQ9 86-172 T142I) above, with I57T, K72R counted along it
ALX1 (Homo sapiens, UniProt Q15699 118-204), sequence (Q15699 118-204): as the sequence (Q15699 118-204 L144V) above, with V27L counted along it
HOXD13 (Homo sapiens, UniProt P35453 263-343, T313A), sequence (P35453 263-343 T313A): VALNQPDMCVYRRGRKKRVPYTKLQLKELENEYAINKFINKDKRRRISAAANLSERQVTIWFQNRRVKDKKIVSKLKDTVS
HOXC10 (Homo sapiens, UniProt Q9NYD6 254-340, K271E), sequence (Q9NYD6 254-340 K271E): as the sequence (Q9NYD6 254-340) above, with K18E counted along it

## CCAGTGGG
HOXC9 [1]
  binding signal: 9.58 upbm affinity estimate (log intensity, higher = more binding, comparable within an allelic series)
ALX4 [2]
  binding signal: 8.11 upbm affinity estimate (log intensity, higher = more binding, comparable within an allelic series)
ALX4 [3]
  binding signal: 8.16 upbm affinity estimate (log intensity, higher = more binding, comparable within an allelic series)
HOXC9 [4]
  binding signal: 9.54 upbm affinity estimate (log intensity, higher = more binding, comparable within an allelic series)
ALX1 [5]
  binding signal: 6.51 upbm affinity estimate (log intensity, higher = more binding, comparable within an allelic series)
HOXC9 [6]
  binding signal: 9.48 upbm affinity estimate (log intensity, higher = more binding, comparable within an allelic series)
ALX1 [7]
  binding signal: 6.46 upbm affinity estimate (log intensity, higher = more binding, comparable within an allelic series)
HOXC9 [8]
  binding signal: 9.57 upbm affinity estimate (log intensity, higher = more binding, comparable within an allelic series)
ALX1 [9]
  binding signal: 6.33 upbm affinity estimate (log intensity, higher = more binding, comparable within an allelic series)

## AAGCTAAT
HOXA4 [10]
  binding signal: 10.3 upbm affinity estimate (log intensity, higher = more binding, comparable within an allelic series)
HOXA4 [11]
  binding signal: 12.3 upbm affinity estimate (log intensity, higher = more binding, comparable within an allelic series)

## CGCGGTGC
HOXC9 [1]
  binding signal: 9.77 upbm affinity estimate (log intensity, higher = more binding, comparable within an allelic series)
ALX4 [2]
  binding signal: 8.05 upbm affinity estimate (log intensity, higher = more binding, comparable within an allelic series)
ALX4 [3]
  binding signal: 8.13 upbm affinity estimate (log intensity, higher = more binding, comparable within an allelic series)
HOXC9 [4]
  binding signal: 9.77 upbm affinity estimate (log intensity, higher = more binding, comparable within an allelic series)
MSX2 [12]
  binding signal: 9.6 upbm affinity estimate (log intensity, higher = more binding, comparable within an allelic series)
HOXC9 [6]
  binding signal: 9.76 upbm affinity estimate (log intensity, higher = more binding, comparable within an allelic series)
MSX2 [13]
  binding signal: 9.52 upbm affinity estimate (log intensity, higher = more binding, comparable within an allelic series)
HOXC9 [8]
  binding signal: 9.74 upbm affinity estimate (log intensity, higher = more binding, comparable within an allelic series)
MSX2 [14]
  binding signal: 9.68 upbm affinity estimate (log intensity, higher = more binding, comparable within an allelic series)

## CCGGCTAG
HOXC9 [1]
  binding signal: 9.47 upbm affinity estimate (log intensity, higher = more binding, comparable within an allelic series)
ALX4 [2]
  binding signal: 8.04 upbm affinity estimate (log intensity, higher = more binding, comparable within an allelic series)
ALX4 [3]
  binding signal: 8.02 upbm affinity estimate (log intensity, higher = more binding, comparable within an allelic series)
HOXC9 [4]
  binding signal: 9.55 upbm affinity estimate (log intensity, higher = more binding, comparable within an allelic series)
MSX2 [12]
  binding signal: 9.38 upbm affinity estimate (log intensity, higher = more binding, comparable within an allelic series)
HOXC9 [6]
  binding signal: 9.53 upbm affinity estimate (log intensity, higher = more binding, comparable within an allelic series)
MSX2 [13]
  binding signal: 9.32 upbm affinity estimate (log intensity, higher = more binding, comparable within an allelic series)
VAX1 [15]
  binding signal: 6.74 upbm affinity estimate (log intensity, higher = more binding, comparable within an allelic series)
HOXC9 [8]
  binding signal: 9.7 upbm affinity estimate (log intensity, higher = more binding, comparable within an allelic series)
MSX2 [14]
  binding signal: 9.36 upbm affinity estimate (log intensity, higher = more binding, comparable within an allelic series)
VAX1 [16]
  binding signal: 6.97 upbm affinity estimate (log intensity, higher = more binding, comparable within an allelic series)
VAX1 [17]
  binding signal: 6.86 upbm affinity estimate (log intensity, higher = more binding, comparable within an allelic series)

## ATTTACGA
HOXC9 [1]
  binding signal: 12.4 upbm affinity estimate (log intensity, higher = more binding, comparable within an allelic series)
HOXC10 [18]
  binding signal: 12.3 upbm affinity estimate (log intensity, higher = more binding, comparable within an allelic series)
HOXC9 [4]
  binding signal: 12.6 upbm affinity estimate (log intensity, higher = more binding, comparable within an allelic series)
HOXD13 [19]
  binding signal: 10.9 upbm affinity estimate (log intensity, higher = more binding, comparable within an allelic series)
HOXC9 [6]
  binding signal: 12.4 upbm affinity estimate (log intensity, higher = more binding, comparable within an allelic series)
HOXD13 [20]
  binding signal: 12 upbm affinity estimate (log intensity, higher = more binding, comparable within an allelic series)
HOXC10 [21]
  binding signal: 11.8 upbm affinity estimate (log intensity, higher = more binding, comparable within an allelic series)
HOXD13 [22]
  binding signal: 11.8 upbm affinity estimate (log intensity, higher = more binding, comparable within an allelic series)
HOXC9 [8]
  binding signal: 10.9 upbm affinity estimate (log intensity, higher = more binding, comparable within an allelic series)

## CATTTGGG
HOXA4 [10]
  binding signal: 10.1 upbm affinity estimate (log intensity, higher = more binding, comparable within an allelic series)
HOXA4 [11]
  binding signal: 11.3 upbm affinity estimate (log intensity, higher = more binding, comparable within an allelic series)
HOXA4 [23]
  binding signal: 10.3 upbm affinity estimate (log intensity, higher = more binding, comparable within an allelic series)
